This note sets out measurements from PubChem BioAssay.

This test concerns the target Calmodulin-1 (Homo sapiens) (UniProt P0DP23). The experiment in a line: small molecules binding calmodulin-1 with EGTA – biochemical, small-molecule microarray, Cy5-labelled CALM1, profiling panel (AID 1111).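 Also: labelled calmodulin applied in Tris saline Tween buffer holding calcium plus EGTA and DTT.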 The conditions noted are these: Cy5-CALM1 binding fluorescence, higher = more signal.
Consider `C=CCNC(=O)[C@@H]1[C@H]2C(=O)O[C@H](c3ccccc3)[C@H](c3ccccc3)N2[C@H](c2ccc(O)cc2)[C@@]12C(=O)Nc1ccc(C#CCC(C(=O)OC)C(=O)OC)cc12`, for which the composite z-score is -0.0406. With `CCOC(=O)C1=C[C@@H](c2ccccc2)N(S(=O)(=O)c2ccc(C)cc2)[C@H]1c1ccccc1` the figure was 0.997; with `[N-]=[N+]=NC[C@H](Cc1ccccc1)NC(=O)c1ccccc1`, -0.334; with `COc1ccc(C(O)C2C=CC3C(=O)N(c4ccccc4)C(=O)C3N2Nc2ccccc2F)cc1` (stereo unspecified), 0.528.

For `C#C[C@@H](CC)O[Si](C#CCCCC#N)(C(C)C)C(C)C`, the composite z-score was -0.442. To `CCCCCCCCCCC(O)C1C=CC2C(=O)N(C)C(=O)C2N1Nc1cc(OC)c(OC)c(OC)c1` (stereo unspecified) belongs 1.82; to `C=C[C@H](C)[C@H](OC(=O)Nc1ccc(OC)cc1)c1ccc(OCCO)cc1`, -1.39. As for `COCCOC(=O)N1C(=O)[C@@]2(c3cc(C#CC4(O)CCCCCC4)ccc31)[C@H](c1ccc(OCCO)cc1)N1[C@H](c3ccccc3)[C@H](c3ccccc3)OC(=O)[C@H]1[C@@H]2C(=O)Nc1nc2ccccc2s1`, the composite z-score was 1.35. On to `O=c1cccc(-c2ccco2)o1`, for which the composite z-score was -0.221. With `CN(C)C(=O)[C@@]1(Cc2ccccc2N=[N+]=[N-])N=C(c2ccc(OCCCO)cc2)O[C@H]1c1ccccc1` the figure was 2.4. With `CC(C)[C@H]1NC(=O)[C@@]23C(=O)N[C@@H](Cc4ccccc4)C2[C@H](C)[C@@]2(C)O[C@H]2C3/C=C/CCC/C=C/CNC(=O)[C@H](Cc2ccccc2)NC1=O` (stereo partly specified) the figure was -0.773. With `C=CCC(OC(C)=O)[C@@H]1[C@@H](N(Cc2cc3ccccc3o2)C(=O)c2ccc(-c3ccccc3)cc2)c2cc(OCCCO)ccc2N1C(=O)Cc1ccc(OC)cc1` (stereo partly specified) the figure was -0.184. `[N-]=[N+]=NCc1ccccc1[C@H]1OC(c2ccc(OCCCO)cc2)=N[C@@]1(CCS(=O)(=O)c1ccccc1)C(=O)NCc1ccccc1` yielded a composite z-score of 1.65. To `CC(=O)n1cc(C(O)C2C=CC3C(=O)N(c4ccccc4)C(=O)C3N2Nc2ccc(C(C)C)cc2)c2ccccc21` (stereo unspecified) belongs 2.53; to `C=C(COC)C(=O)CC[C@H](OC(C)=O)c1ccc(OCCO)cc1`, -0.2. With `Cc1ccccc1C(O)C1C=CC2C(=O)NC(=O)C2N1Nc1ccc(Cl)cc1Cl` (stereo unspecified) the figure was 1.95.
